Results reported in PubChem BioAssay (NCATS).
Calls of active or inactive are those of the source. Where a call stands in place of a potency, no number is given. The call rests on the fitted dose curve; in most records, active means well fitted inhibition curve with a large enough effect; inconclusive means small, poorly fitted or top-dose-only effect; inactive means flat fitted curve, though single readings scatter.

These compounds were tested against ATP-dependent DNA helicase Q1 (Homo sapiens) (UniProt P46063) (assay: qHTS Validation Assay for Inhibitors of RecQ-Like Dna Helicase 1 (RECQ1) (AID 2353)). Details: recombinant RECQ1 helicase DNA unwinding assay; series mostly up to 25.6 µM.
Description: Survival of cells and the faithful propagation of the genome depend on elaborate mechanisms of detecting and repairing DNA damage. Treatment of advanced cancer relies on radiation therapy or chemotherapy, which kill cancer cells by causing extensive DNA damage. It is often found, that cancer cells develop resistance to therapy through enhanced activity of DNA repair functions; this has led to an increased interest in developing drugs that interfere with DNA repair, which could sensitize cancer cells to conventional therapy.
This validation qHTS assay pertains to human RECQ1, which is important in resolving abnormal DNA structures formed during replication or homologous recombination. Shutting down the expression of RECQ1 leads to chromosomal instability and higher radiation sensitivity in cultured cells.
The validation assay was a fluorescence quenching based kinetic qHTS for RECQ1 Helicase DNA unwinding. The activity was measured as ATP-dependent separation of a 20-bp DNA duplex extended by 30-nt single-stranded tails (forked duplex). The forked DNA substrate was tagged with rhodamine fluorophore (carboxytetramethyl rhodamine, TAMRA) and BHQ-2 (Black Hole Quencher 2) dark quencher. Strand separation results in an increase in the fluorescence of TAMRA (excitation 525 nm, emission 598 nm). This substrate construct operates in a red-shifted region where very few compound library members have been noted to fluoresce (PubChem AIDs 593 and 594). An additional feature of the assay is the inclusion of 2.5 ug/ml poly (dIdC), to reduce interference by compounds such as DNA intercalators, a major source of false inhibitors.
Opher Gileadi, Structural Genomics Consortium, University of Oxford
Screening Center PI: Austin, C.P.
Screening Center: NIH Chemical Genomics Center [NCGC]
Three uL of reaction buffer (25 mM Tris-HCl (pH 8.0), 5 mM NaCl, 2 mM MgCl2, 1mM DTT, 0.01% Tween- 20, and 2.5 ug/ml poly(dI-dC), including enzyme (50 nM RECQ1T1), were dispensed into a 1536-well Greiner black assay plate via solenoid-valve based nanoliter dispensers. Compounds (23 nl each in columns 5-48) and control (23 nl each in column 2 as dose-response) were transferred via a Kalypsys pintool equipped with a 1536-pin array. The plates were incubated for 15 min at room temperature, and then 1 ul of substrates (200 nM DNA and 2 mM ATP, final concentrations) was added to start the reaction. The plate was transferred into a ViewLux high-throughput CCD imager where the reaction progress was measured in a discontinuous kinetic mode (two reads spaced 2 hours apart, with intermediate room temperature incubation of the covered assay plate) by using standard red-fluorescence optics (excitation filter 525 nm, emission filter 598 nm). Enzyme-free and vehicle (DMSO) controls were included for signal normalization.
Potency means the concentration at half of the fitted maximal effect.

Chain of ATP-dependent DNA helicase Q1 (Homo sapiens) (P46063 whole entry, looked up): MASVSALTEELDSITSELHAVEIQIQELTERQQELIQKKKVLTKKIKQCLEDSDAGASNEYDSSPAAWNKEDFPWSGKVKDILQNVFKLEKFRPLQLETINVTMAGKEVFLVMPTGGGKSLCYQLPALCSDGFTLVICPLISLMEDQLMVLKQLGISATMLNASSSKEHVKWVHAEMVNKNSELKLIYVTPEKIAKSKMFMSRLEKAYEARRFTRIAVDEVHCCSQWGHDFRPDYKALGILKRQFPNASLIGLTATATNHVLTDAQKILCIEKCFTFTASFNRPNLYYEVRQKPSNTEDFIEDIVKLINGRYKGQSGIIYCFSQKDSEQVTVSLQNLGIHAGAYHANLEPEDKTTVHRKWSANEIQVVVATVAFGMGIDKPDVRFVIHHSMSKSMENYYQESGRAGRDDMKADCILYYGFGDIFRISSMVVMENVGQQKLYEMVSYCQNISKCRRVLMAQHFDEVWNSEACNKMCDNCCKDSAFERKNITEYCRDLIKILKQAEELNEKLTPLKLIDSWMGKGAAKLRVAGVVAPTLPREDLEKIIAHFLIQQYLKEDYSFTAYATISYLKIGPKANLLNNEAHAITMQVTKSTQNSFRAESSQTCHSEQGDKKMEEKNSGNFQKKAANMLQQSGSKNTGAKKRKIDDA

| SMILES | Potency |
| --- | --- |
| NCCc1ccc(S(=O)(=O)F)cc1 | inactive |
| NCCc1c[nH]c2ccc(C(N)=O)cc12 | inactive |
| CCCCCCC(C)(C)c1ccc([C@@H]2C[C@H](O)CC[C@H]2CCCO)c(O)c1 | inactive |
| C#CCN[C@H](C)Cc1ccccc1 | inactive |
| CC(N)Cc1c[nH]c2ccc(O)cc12 (stereo not given) | inactive |
| CN1C2CCC1CC(OC(c1ccccc1)c1ccccc1N)C2 (stereo not given) | inactive |
| CC(Cc1ccc(OCC(=O)O)cc1)NCC(O)c1cccc(Cl)c1 (stereo not given) | inactive |
| CC1(C(=O)O)C2CCC(O2)C1(C)C(=O)O (stereo not given) | inactive |
| NC(=O)c1cc(N2CC2)c([N+](=O)[O-])cc1[N+](=O)[O-] | inactive |
| NC(Cc1ccc(N(CCCl)CCCl)cc1)C(=O)O (stereo not given) | inactive |
| c1ccc2c(N3CCNCC3)cccc2c1 | inactive |
| C[N+](C)(C)CCOC(=O)CBr | inactive |
| CCCN(CCC)C1Cc2cc(OC)c(OC)cc2C1 | inactive |
| C=CCN1CC[C@]23c4c5ccc(O)c4O[C@H]2/C(=N/NC(=O)c2ccccc2)CC[C@@]3(O)[C@H]1C5 | inactive |
| COC(=O)N1CCN(C(=O)Cc2ccc(Cl)c(Cl)c2)C(CN2CCCC2)C1 (stereo not given) | inactive |
| Oc1ccc2c3c1O[C@H]1c4[nH]c5ccccc5c4C[C@@]4(O)C(C2)N(CC2CC2)CCC314 (stereo not given in full) | inactive |
| COc1ccc(OC)c(C(O)C(C)N)c1 (stereo not given) | inactive |
| Cc1o[nH]c(=O)c1CC(N)C(=O)O (stereo not given) | inactive |
| COc1ccc2c(c1)/C(=C/c1cnc[nH]1)C(=O)N2 | inactive |
| CC(C)NP(=O)(NC(C)C)OP(=O)(NC(C)C)NC(C)C | inactive |

| SMILES | Potency |
| --- | --- |
| CCCN(CCC)CCc1ccc(O)c(O)c1 | inactive |
| C/C(O)=C(\C#N)C(=O)Nc1cc(Br)ccc1Br | inactive |
| CCCN1CC[C@@H]2c3cc(O)ccc3CC[C@@H]21 | inactive |
| CCCN(CCC)[C@@H]1CCc2cccc(O)c2C1 | inactive |
| CCCCCCCCCCCCCC(=O)O[C@@H]1[C@@H](C)[C@@]2(O)[C@@H](C=C(CO)C[C@@]3(O)C(=O)C(C)=C[C@@H]23)C2C(C)(C)[C@@]21OC(C)=O (stereo not given in full) | inactive |
| CCCn1c(=O)c2[nH]c(C3CCCC3)nc2n(CCCOC(=O)c2ccc(S(=O)(=O)F)cc2)c1=O | inactive |
| O=[N+]([O-])c1cc(O)c(O)c([N+](=O)[O-])c1 | inactive |
| COc1ccc2c(c1)[C@@]13CCCC[C@H]1[C@@H](C2)NCC3 | inactive |
| NCC(O)c1cc(O)c(O)cc1F (stereo not given) | inactive |
| Cc1c2ccncc2c(C)c2c1[nH]c1ccccc12 | 10 µM (active) |
| C=CCN1C[C@@H](C)N([C@H](c2ccc(C(=O)N(CC)CC)cc2)c2cccc(OC)c2)C[C@@H]1C | inactive |
| O=P(O)(O)C(Cl)(Cl)P(=O)(O)O | inactive |
| CNC(=O)OCC[N+](C)(C)C | inactive |
| O=[N+]([O-])c1ccc2nc(N3CCNCC3)ccc2c1 | inactive |
| NCC(CP(=O)(O)O)c1ccc(Cl)cc1 (stereo not given) | inactive |
| NNC(N)=O | inactive |
| COc1ccc(CNC(=O)/C=C/c2ccc3[nH]cc(CCN(C)C)c3c2)cc1 | inactive |
| C[C@]12Cc3cn4c(nc3C=C1CCC1C2CC[C@@]2(C)[C@H]1CC[C@@]2(O)C#N)nc1ccccc14 (stereo not given in full) | inactive |
| Ic1ccccc1CNC1C2CCN(CC2)C1C(c1ccccc1)c1ccccc1 (stereo not given) | inactive |
| CN(N=O)c1ccc(O)c(O)c1 | 1.12 µM (active) |
